# Assay results published in PubChem BioAssay AID2546 (National Center for Advancing Translational Sciences (NCATS), 2010).
# The campaign covered roughly 310,000 compounds. About 11,000 (3.5%) were called active. A call without a number means that no potency is given here. Another 8% or so got no clear call; they are omitted. The call rests on the fitted dose curve; in most records, active means well fitted inhibition curve with a large enough effect; inconclusive means small, poorly fitted or top-dose-only effect, or effect the other way; inactive means flat fitted curve, though single readings scatter. For the sample, actives were picked, then their nearest neighbours and some compounds at random.
# Assay: VP16 counterscreen qHTS for inhibitors of ROR gamma transcriptional activity;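 further: Gal4-VP16 expression switched on by copper sulfate through the metallothionein promoter; nearly all actives have a fitted effect of over 50% in size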
# Conditions: Drosophila S2 Gal4-VP16 UAS-luciferase, luminescence, 20 h; series mostly up to 53.6 µM
# Potency means the concentration at half of the fitted maximal effect.
Structure (SMILES),Potency,"activity, negative = inhibition"
CCOC(=O)c1c(-c2ccccc2)oc2ccc(OCC(N)=O)cc12,inactive,
CCCCCN(C(=O)CCC(=O)OCC(=O)NCc1ccc(OC)cc1)c1c(N)n(CCCC)c(=O)[nH]c1=O,inactive,
CCCSc1nc2sc3c(c2c(=O)n1-c1ccc(OC)cc1)CCN(C)C3,inactive,
Cc1cccc(C)c1N1C(=O)CN(Cc2ccccc2)C1=S,inactive,
O=C(N/N=C/c1ccccn1)c1cccc(NC(=O)c2ccc(Cl)cc2)c1,inactive,
O=C(COC(=O)c1n[nH]c2ccccc12)NCc1ccccc1,inactive,
S=c1[nH]c2ccccc2c2ccccc12,17.8 µM (active),
Cc1cccc(NC(=O)c2nc(S(=O)(=O)Cc3ccccc3)ncc2Cl)c1,4.47 µM (active),
Cc1cc(C)c(NC(=O)CN2CCCCCC2)c(C)c1,inactive,
CCOCCCN(C)C1CCN(C(=O)c2oc3ccccc3c2NC(=O)COc2cccc(C)c2)CC1,inactive,
O=C(Nc1nc2ccc([N+](=O)[O-])cc2s1)c1ccncc1,inactive,
N#C/C(C(=O)N1CCOCC1)=C1/SC(Cc2ccc(F)cc2)C(=O)N1c1ccccc1 (centres undefined),inactive,
COC(=O)c1ccc(COc2ccc(/C=C/C(=O)c3ccc(OC)c(CSCC(=O)O)c3)cc2OC)cc1,inactive,
Cc1ccc2nc(N3C(=O)C(O)=C(C(=O)c4ccco4)C3c3cccc(O)c3)sc2c1 (centres undefined),inactive,
Cc1ccc(OS(=O)Nc2cccc3nccnc23)cc1 (centres undefined),3.16 µM (active),
NC(=S)N/N=C/c1ccc([N+](=O)[O-])cc1,inactive,
CC(=O)N1CCN(c2ccc(NCc3ccc(C(C)C)cc3)cc2)CC1,1.12 µM (active),

Structure (SMILES),Potency,"activity, negative = inhibition"
O=C(Nc1ccccc1)/C(=C/c1ccc([N+](=O)[O-])cc1)NC(=O)c1ccccc1,inactive,
CC1(C)Cc2c(sc(NC(=O)C(=O)NCC3CCCO3)c2C(=O)O)CO1 (centres undefined),inactive,
Cn1c(CO)cnc1SCc1ccccc1,inactive,
COc1cc(C(=O)NCc2cc3cc(Cl)ccc3n2C)cc(OC)c1OC,inactive,
COc1cc(/C(=C/c2ccccc2)c2ccccc2)c2c(c1)oc1ccccc12,inactive,
NC(=O)C(=O)N/N=C/c1ccc([N+](=O)[O-])o1,11.2 µM (active),
C=CCn1c(SCC(=O)NC23CC4CC(CC(C4)C2)C3)nc(O)cc1=O,inactive,
CCN1C(=NCC(C)C)N[C@@H](CCc2ccccc2)[C@H](C(=O)NCC(C)C)[C@H]1C,inactive,
Cc1cc(Nc2ccc(Cl)cc2)nc(N2CCOCC2)n1,inactive,
CCCc1ccc(OCC(O)CN2CCN(C(=O)OCC)CC2)cc1 (centres undefined),inactive,
CCOC(=O)C1(Cc2ccccc2C)CCCN(C(=O)c2ccc(COC)o2)C1 (centres undefined),inactive,
O=C(NCc1ccco1)c1cccn2c(=O)c3c4c(sc3nc12)CCCC4,11.2 µM (active),
Cc1cc(C)n(CCNS(=O)(=O)c2ccc(Cl)cc2)n1,inactive,
CC(=O)c1cccc(NC(=O)C2COc3ccccc3O2)c1 (centres undefined),inactive,
O=C(Cn1cnc2ccccc21)Nc1ccccc1-c1ccccc1,inactive,
COc1ccc(-c2csc(Nc3ccccn3)n2)cc1,,-8.73% [at 10 µM] (inactive)
Cc1cc(-n2nc(C)cc2C)n2nc(C)c(-c3ccccc3)c2n1,inactive,
